Assay outcomes from PubChem BioAssay.
AID504770: E. coli YBA685 growth inhibition, screen for V. cholerae RctB inhibitors; E. coli YBA685 rctB-dependent plasmid, OD600 growth, 3 h; stronger effect = lower value; z-score (test concentration not listed); actives 0.27% (n = 130,000); in the data active means z-score below about -2, passing the limit was not always enough
MbtI inh: blocks the Mycobacterium tuberculosis siderophore enzyme MbtI | actives 0.89% (n = 100,000) | inhibition, % (concentration not given with the values) | AID 493033 | purified MbtI enzyme, fluorescence intensity read-out; in the data active means inhibition mostly above about 56%, no sharp cut-off; inactive means mostly below about 77%
MenB inh: inhibitors of Mycobacterium tuberculosis MenB enzyme | P9WNP5 | MenB enzyme assay, absorbance read-out | inhibition, % (no concentration beside the values) | actives 0.43% (n = 100,000) | AID 540299; in the data active means inhibition above about 21%, passing the limit was not always enough
Polio RdRp inh: poliovirus RNA polymerase inhibition; P03300; poliovirus polymerase elongation, fluorescence polarization; stronger effect = lower value; % elongation, % (compound at 16.7 µg/mL); actives 0.66% (n = 150,000); AID 588519; in the data active means % elongation below about 90%
Target sequence (P03300 1749-2209 limits assumed): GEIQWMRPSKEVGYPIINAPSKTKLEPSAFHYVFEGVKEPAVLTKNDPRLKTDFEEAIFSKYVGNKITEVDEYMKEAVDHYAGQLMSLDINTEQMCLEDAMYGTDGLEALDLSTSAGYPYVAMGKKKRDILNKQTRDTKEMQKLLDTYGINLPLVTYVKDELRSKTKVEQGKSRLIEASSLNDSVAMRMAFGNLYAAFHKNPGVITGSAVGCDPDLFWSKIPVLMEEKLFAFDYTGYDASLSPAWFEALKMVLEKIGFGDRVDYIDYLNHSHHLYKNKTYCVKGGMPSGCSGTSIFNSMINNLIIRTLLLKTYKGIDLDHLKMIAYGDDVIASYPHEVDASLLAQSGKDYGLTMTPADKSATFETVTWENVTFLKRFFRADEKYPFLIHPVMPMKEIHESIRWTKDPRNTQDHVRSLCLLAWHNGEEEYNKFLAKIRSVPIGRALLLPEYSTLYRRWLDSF
An asterisk follows results filed as active; / = no result given; + = active, no number. Hits are enriched below; roughly 1.4% of the tested compounds scored in any of these assays.

SMILES	AID504770	MbtI inh	MenB inh	Polio RdRp inh
Nc1nc(-c2cccs2)c(C(=O)C(F)(F)F)s1	-0.4	63*	-6	100
Cc1nn(-c2ccccc2)nc1CNS(C)(=O)=O	-0.65	11	-11	102
CN(C)[C@@H]1C(=O)C(C(N)=O)=C(O)[C@@]2(O)C(=O)C3=C(O)c4c(O)cccc4[C@@](C)(O)[C@H]3C[C@@H]12	-3.2*	3	-1	99
CCOC(=O)COc1cccc(NC(=O)c2ccccc2Cl)c1	-0.35	/	/	/
O=C(O)C1CC1c1ccccc1 (stereo unspecified)	-0.35	-10	-34	99
Cn1c(=O)c2c(nc(NCCO)n2Cc2ccc(F)cc2)n(C)c1=O	-0.95	-9	/	/
Cc1sc2nc(SCC(=O)c3ccc(O)cc3O)[nH]c(=O)c2c1C	-0.05	88*	13	76*
ONC=NCc1ccccc1OC(F)(F)F	-0.5	7	34*	100
CSc1ncnc2sc3c(c12)CCCC3	1.4	/	/	/
COC(=O)C(C(=O)OC)C(Nc1ccccc1)c1ccccc1 (stereo unspecified)	-0.1	/	3	25*
Cn1ncc(S(=O)(=O)Cc2ccccc2)c(Cl)c1=O	-0.2	90*	4	98
O=C(COCc1cc(-c2ccc3c(c2)OCO3)on1)Nc1ccc(OC(F)(F)F)cc1	-2.5*	13	-22	100
CC(C)Cc1ccc(CC(=O)O)cc1	-0.15	89	-48	80*
O=C(CSc1ncnc2[nH]ncc12)CSc1ncnc2[nH]ncc12	-1.1	10	+	100
Cc1cccc(NC(=O)CN(CC2CCCO2)C(=O)c2cc(-c3ccco3)nc3ccccc23)c1C (stereo unspecified)	-0.8	103	-7	1.0*
Cc1ccc2cc(C#N)c(N3CCCN(C(=O)C4CCCCC4)CC3)nc2c1	0	4	17	99
CCOc1ccc(-n2c(N)c(C(=O)N3CCN(C)CC3)sc2=S)cc1	0.45	0	-43	99
COc1ccc(NC(=O)c2c(NC(=O)c3ccncc3)sc3c2CCC(C(C)(C)C)C3)cc1 (stereo unspecified)	/	/	/	102
CS(=O)(=O)N1C(=O)CCC1=O	-0.15	-9	7	100
C/C(=N\NC(N)=S)c1ccc(Cl)cc1	1.2	61*	-54	/
O=C(CCCn1sc2ccccc2c1=O)NCCC1=CCCCC1	0.25	94*	4	102
CCOC(=O)c1sc(NC(=O)c2cc(C(C)C)on2)c(C(=O)OCC)c1C	0.25	6	-11	101
Cc1cc(C)c(O)c(N)c1	0.4	101*	7	105
C=CCSc1ncc2c(=S)[nH]c(=S)[nH]c2n1	-0.2	56*	-102	93
CN(C)S(=O)(=O)c1cccc(-c2nnc(SCc3cc(Cl)cc4c3OCOC4)n2N)c1	1.6	86	-28	80*
SMILES	AID504770	MbtI inh	MenB inh	Polio RdRp inh
CCOC(=O)c1c(NC(=O)c2cc(-c3ccc(OC)c(OC)c3)on2)sc(C)c1C	/	/	/	103
COc1ccc(C2=NN(CCC(=O)NCCCN3CCN(c4ccccc4F)CC3)C(=O)CC2)cc1	0.5	-2	-7	100
C=C(C)CSc1n[nH]c(=S)s1	-0.25	100	4	96
Cc1ccc(C)c(C(=O)COC(=O)/C=C/c2ccccc2Cl)c1	0.3	-10	/	101
Cc1cc(C)nc(SCCN(C)C)n1	2	-5	/	/
COCc1c(CSSCc2cnc(C)c(O)c2COC)cnc(C)c1O	-0.45	22	38*	86*
O=C(/C=C/c1ccccc1Cl)Nc1ncn[nH]1	1.6	/	-30	67*
O=C(Cn1c2ccc(F)cc2c2nc3n(c(=O)c21)CCS3)N1CCCC1	2.2	44	30*	103
COc1cccc(NC(=O)CN(C)CC(=O)Nc2cccc(C#N)c2)c1	-0.4	-14	-32	106
CNC(=O)c1ccsc1NC(=O)c1ccc(S(C)(=O)=O)cc1	0.3	2	-45	98
CCc1ccc(CN2CCC(O)CC2)cc1	-0.55	-11	36*	99
COc1cc(CNC(C)(C)C)ccc1OCC(=O)NC(C)(C)C	0.05	-26	-5	105
O=c1sc2c(n1-c1ccccc1)SCC1COc3ccccc3C21 (stereo unspecified)	0.6	21	-17	95
OCCNc1ccc(Cl)cc1	0	-5	1	104
O=C1CC(c2nc3ccccc3n2C/C=C/c2ccccc2)CN1c1ccc(Cl)cc1 (stereo unspecified)	-1.1	-5	-12	100
CCCNC(=O)CSc1n[nH]c(=S)s1	0.95	57*	-23	101
CCSc1nc2c(c(=O)[nH]c(=O)n2C)n1CC	-0.45	98*	-1	98
CN(Cc1nc2ccccc2c(=O)[nH]1)C(=O)COc1ccc2c(c1)CCC2	1.5	-12	-35	55*
CN1CCN(C(=O)Nc2ccc(Cc3ccc(NC(=O)N4CCN(C)CC4)cc3)cc2)CC1	-0.7	0	-6	103
COc1ccc(Cl)cc1-n1nnc(-c2nc(-c3ccccc3)no2)c1C	/	/	/	102
